In PubChem BioAssay (EPA / NIEHS):
Records with an inconclusive call do not appear. Activity calls are given as the source filed them. The calls were made as follows: active = hit-call score of the fitted dose curve at least 0.9, where 1 is the maximum; inconclusive = response in the unintended direction; inactive = score below 0.9.

Tests used:
[1] = TOX21_p53_BLA_p2_viability: Viability Assessment in the Tox21 HCT-116 p53 Agonism Beta-lactamase Assay, Phase 2 (AID 2283591);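 also: compound exposure lasted 16 h at 37 °C; actives lower the ATP signal meaning cytotoxicity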
How it was run: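 HCT-116 p53-bla cells (4000/well) rested 5 h at 37C, then received compounds in DMSO (217-fold dilution) for 16 h at 37C, 5% CO2. After the CCF4 read, CellTiter-Glo was added; ATP luminescence was read after 30 min at room temperature.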

[2] = biological target: Cellular tumor antigen p53 (Homo sapiens) (UniProt P04637); assay: TOX21_p53_BLA_p2_ratio: Tox21 HCT-116 p53 Agonism Beta-lactamase Assay, Ratio, Phase 2 (AID 2283592)
How it was run: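 First, HCT116 reporter cells settle for 5 h at 37C. Next, DMSO compound solutions are pinned in (217-fold dilution) and left 16 h. Finally, CCF4-AM substrate is loaded 2 h at room temperature and the 460/530 nm ratio read.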

[3] = TOX21_p53_BLA_p3_viability: Viability Assessment in the Tox21 HCT-116 p53 Agonism Beta-lactamase Assay, Phase 3 (AID 2283593);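 also: cells exposed to compound for 16 h before reading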
How it was run: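 HCT-116 cells (4000/well) rested 5 h at 37C, then got DMSO compounds by pin tool (217-fold dilution) for 16 h at 37C, 5% CO2. After the bla read, CellTiter-Glo was added and luminescence read at 30 min, room temperature.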

[4] = biological target: Cellular tumor antigen p53 (Homo sapiens) (UniProt P04637); assay: TOX21_p53_BLA_p3_ratio: Tox21 HCT-116 p53 Agonism Beta-lactamase Assay, Ratio, Phase 3 (AID 2283596)
How it was run: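 Cells were seeded at 4000/well, rested 5 h at 37C, then dosed with DMSO compound solutions (217-fold dilution) for 16 h. CCF4-AM substrate was loaded for 2 h at room temperature, and the 460/530 nm emission ratio was fitted for gain of signal versus DMSO.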

[5] = TOX21_p53_BLA_p4_viability: Viability Assessment in the Tox21 HCT-116 p53 Agonism Beta-lactamase Assay, Phase 4 (AID 2283597);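 also: hits lower the luminescence signal meaning cytotoxicity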
How it was run: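 4000 HCT116 cells per well; 5 h attachment; compounds from DMSO, 217-fold dilution; 16 h at 37C. Then CCF4-AM, 2 h RT, followed by CellTiter-Glo, 30 min RT, luminescence. Decrease = cytotoxicity.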

[6] = biological target: Cellular tumor antigen p53 (Homo sapiens) (UniProt P04637); assay: TOX21_p53_BLA_p4_ratio: Tox21 HCT-116 p53 Agonism Beta-lactamase Assay, Ratio, Phase 4 (AID 2283601)
How it was run: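 HCT116 cells carrying an inducible beta-lactamase reporter were plated at 4000 cells/well, rested 5 h, then exposed to compounds in DMSO (217-fold dilution) for 16 h at 37C. CCF4-AM substrate was loaded 2 h at room temperature; 460/530 nm emission ratio scored gain-of-signal versus DMSO.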

Measured: outcome

Sequence of Cellular tumor antigen p53 (Homo sapiens) (P04637 whole entry, looked up): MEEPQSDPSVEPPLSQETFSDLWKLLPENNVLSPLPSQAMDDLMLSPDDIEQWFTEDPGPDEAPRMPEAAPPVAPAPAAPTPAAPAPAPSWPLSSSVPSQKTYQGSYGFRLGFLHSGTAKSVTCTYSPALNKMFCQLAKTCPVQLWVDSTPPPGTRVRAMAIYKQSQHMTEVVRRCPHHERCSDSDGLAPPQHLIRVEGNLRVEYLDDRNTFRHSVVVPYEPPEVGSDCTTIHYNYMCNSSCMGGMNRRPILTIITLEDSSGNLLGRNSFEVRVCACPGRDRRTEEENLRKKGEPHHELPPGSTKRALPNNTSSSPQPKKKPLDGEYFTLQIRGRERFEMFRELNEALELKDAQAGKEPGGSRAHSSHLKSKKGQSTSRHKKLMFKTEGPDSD

O=C(c1ccccc1O)c1ccccc1O
inactive: all assays above
